Assay outcomes: PubChem, Broad Institute
U2OS ROS induce: raises reactive oxygen species in U2OS cancer cells. U2OS ROS induction, H2DCF-DA fluorescence. 2% of 46,000 active. AID 624156. ROS induction (% of piperlongumine), % at 10 µM; in the data active = ROS induction above about 79%, passing the limit was not always enough;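 note: 0% = DMSO vehicle median and 100% = reference compound median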
YB-1 expression: YB-1 expression inhibition; U2OS, qRT-PCR YB-1 vs CDIP delta delta Cp, 16 h; stronger effect = higher value; zero = DMSO, each unit about twofold; delta delta Cp (YB-1 minus CDIP) (concentration not given with the values); 0.37% of 30,000 active;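 active = delta delta Cp rounded down to an integer at or above 3, about 3 SD of DMSO wells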;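 note: higher means less YB-1 transcript or more CDIP transcript relative to DMSO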
An asterisk follows results filed as active; · = no result given. Sampled rows, rich in hits. Any-hit rate of the full collection: about 2.3%.

SMILES | U2OS ROS induce | YB-1 expression
COC(=O)c1c(C)oc2ccc(OC(=O)c3ccc(OC)cc3)cc12 | 23 | ·
Cc1noc(C)c1NC(=O)N(C)C[C@H]1Oc2ccc(NC(=O)Nc3ccc(F)cc3)cc2C(=O)N([C@@H](C)CO)C[C@@H]1C | -6 | 0.045
C[C@@H]1CCCCO[C@@H](CN(C)S(=O)(=O)c2cccs2)[C@@H](C)CN([C@H](C)CO)C(=O)c2cc(NS(=O)(=O)c3ccc(Cl)cc3)ccc2O1 | 71 | -0.55
O=C1CC(c2ccc(O)c(O)c2)Oc2cc(O)ccc21 (configuration not stated) | 6 | 0.037
N#CCNC(=O)c1ccc(Br)cc1 | -8 | ·
C[C@@H]1CN([C@@H](C)CO)C(=O)CCCn2nncc2CO[C@H]1CN(C)C(=O)c1ccc2ccn(C)c2c1 | 94* | -0.16
CCc1cccc(NC(=O)C2c3ccccc3Oc3ccccc32)c1 | -16 | ·
Cc1ccc(C(C)C)c(OCc2ccc(C(=O)Nc3ccccc3C(F)(F)F)o2)c1 | -6 | ·
CSc1ccc(/C=N/N(C)S(=O)(=O)c2ccc(C)cc2)cc1 | 72 | -0.3
CN(C)CCCN1C(=O)C2C3C=CC(C3)C2C1=O (configuration not stated) | -13 | ·
O=C(C1CCCO1)N1N=C(c2c(-c3ccccc3)c3cc(Cl)ccc3[nH]c2=O)CC1c1ccco1 (configuration not stated) | 178* | ·
O=C(CN(Cc1ccc(Br)cc1)S(=O)(=O)c1ccccc1)Nc1ccccc1 | 0 | ·
CC(C)(C)c1ccc(S(=O)(=O)N2CCN(c3ccc([N+](=O)[O-])c(NCc4cccnc4)c3)CC2)cc1 | 98* | ·
CCOC(=O)c1ccc(Nc2c(C(=O)OCC)cnc3ccccc23)cc1 | 99* | ·
CCCNC(=O)c1ccc(OCC)cc1 | 6 | ·
CCc1ccc(NC(=O)N2CC(C)Sc3ccccc32)cc1 (configuration not stated) | -7 | ·
C[C@H](CO)N1C[C@H](C)[C@@H](CN(C)C(=O)Nc2ccc(C(F)(F)F)cc2)Oc2ccc(NC(=O)C3CC3)cc2C1=O | 18 | 3.3*
c1ccc(-c2nnc(N3CCc4ccccc43)nc2-c2ccccc2)cc1 | 103* | -0.36
COc1ccc(OC)c(C(O)CNC(=O)CN)c1 (configuration not stated) | 122* | -0.42
CCOC(=O)c1noc(C)c1-c1csc(COc2cc(Cl)cc(Cl)c2)n1 | -1 | ·
COc1ccc([Si](C)(C)[C@H]2[C@H](CCO)O[C@@]3(C(=O)N(Cc4cccc(NC(=O)[C@H](C)O)c4)c4ccccc43)[C@@H]2C)cc1 | 12 | 0.0065
COC(=O)C(CC#Cc1ccc2c(c1)[C@]1(C(=O)N2)[C@H](C(N)=O)[C@H]2C(=O)O[C@H](c3ccccc3)[C@H](c3ccccc3)N2[C@@H]1c1ccc(OCCO)cc1)C(=O)OC | 30 | 0.17
CN1CCN(C(=O)CSc2c(-c3ccccc3)c3cc(Cl)ccc3[nH]c2=O)CC1 | -2 | ·
C/C=C/[C@H](CC(=O)N1Cc2ccccc2C[C@H]1CO)[Si](C)(C)c1ccc(OC)cc1 | 94* | 0.29
CCOC(=O)c1ccc(NC(=O)Cn2c(=O)oc3ccccc32)cc1 | -21 | ·
SMILES | U2OS ROS induce | YB-1 expression
C[C@H](CO)N1C[C@H](C)[C@H](CN(C)Cc2ccc(Oc3ccccc3)cc2)Oc2c(NC(=O)c3nc4ccccc4s3)cccc2C1=O | 48 | 0.25
Nc1nc(C2COc3ccccc3O2)ncc1S(=O)(=O)c1ccccc1 (configuration not stated) | -17 | ·
N#Cc1ccc(CSc2nc(-c3cccs3)c3c(c2C(=O)O)CCCC3)cc1 | 23 | 0.35
O=C(Nc1ccc(-n2nncc2-c2ccccc2)cc1)c1c(F)cccc1F | 7 | ·
COc1ccc(-n2nnc3c(=O)n(Cc4cccc(C(F)(F)F)c4)cnc32)cc1 | 0 | ·
Cc1ccc(-c2cc(=O)c3ccc4ccccc4c3o2)cc1 | 95* | ·
COc1ccc(C)cc1NC(=O)CSc1nnc(-c2ccc(C(C)(C)C)cc2)n1C | 93* | ·
C[C@H](CO)N1C[C@H](C)[C@H](CN(C)Cc2ccccc2)Oc2c(NC(=O)c3nc4ccccc4s3)cccc2C1=O | 22 | 0.36
O=C(Nc1ccc(F)cc1)C1c2ccccc2Oc2ccccc21 | -8 | ·
Cc1ccc(Nc2cc(C(=O)N3CCCC3)c3ccccc3n2)cc1C | -2 | ·
Cc1oc(C(C)(C)C)cc1C(=O)NCc1ccc(C(=O)O)o1 | 8 | ·
N#CC(C#N)=C(Nc1ccccc1Cl)SCc1cccc(F)c1 | 3 | 0.18
O=C(O)CCS(=O)(=O)c1nc(-c2ccccc2)cc(C(F)(F)F)n1 | 1 | ·
Cc1cc(Sc2nnc(/N=C/N(C)C)s2)c2ccccc2n1 | 192* | ·
CCOC(=O)c1c(-c2ccccc2)oc2ccc(O)c(CSCC(=O)Nc3ccccc3)c12 | 20 | 9.6*
C[C@H](CO)N1C[C@H](C)[C@@H](CN(C)S(=O)(=O)c2ccccc2)Oc2c(NC(=O)c3nc4ccccc4s3)cccc2C1=O | 7 | -0.035
CN(C)c1nc(Cl)nc(N(C#N)CN2C(=O)c3ccccc3C2=O)n1 | 168* | 0.22
C[C@@H]1CN([C@H](C)CO)C(=O)c2cc(NC(=O)C3CC3)ccc2O[C@@H]1CN(C)C(=O)Nc1ccc(C(F)(F)F)cc1 | -7 | 0.26
O=C(Nc1ccc(S(=O)(=O)N2CCCC2)cc1)c1ccc(COc2ccc3c(c2)CCC3)cc1 | 87* | ·
C=CCn1c(=S)n(CC=C)c2ccccc21 | -17 | ·
CCOC(=O)c1c(CS(=O)c2ccc(Cl)cc2)oc2c(F)c(F)c(F)c(F)c12 (configuration not stated) | -3 | ·
Cc1ccc(NC(=O)CSc2nnc(-c3ccncc3)n2-c2ccc(Cl)cc2)cc1F | 7 | ·
N#CCCN(/N=C/c1ccccc1)C1=NS(=O)(=O)c2ccccc21 | 128* | -0.07
C[C@@H]1CCCCO[C@@H](CN(C)S(=O)(=O)c2ccccc2)[C@@H](C)CN([C@H](C)CO)C(=O)c2cc(NC(=O)Nc3ccc(F)cc3)ccc2O1 | 105* | 0.21
C[C@@H]1CN([C@@H](C)CO)C(=O)c2cccc(NS(C)(=O)=O)c2O[C@H]1CN(C)Cc1ccc(Oc2ccccc2)cc1 | 10 | 0.014
CCS(=O)(=O)CCSc1nc(-c2ccccc2)cc(-c2ccccc2)c1C#N | 98* | ·
N#Cc1c(C(F)(F)F)cc(-c2cccs2)nc1S/C=C/C(=O)c1ccccc1 | 126* | 0.25
CN(C)c1ccc(/C=C(\C#N)S(C)(=O)=O)c(F)c1C#N | 1 | ·
